Measured values taken from PubChem BioAssay AID1159580 (chemical genetic matrix, 2015).
About 2,000 (36%) of roughly 5,500 compounds were called active. About 18% were inconclusive and are not listed. Rule as the data show it: active = normalized growth mostly below about 0.91 (no sharp cut-off); inconclusive = no clear call, values can overlap the other calls; inactive = mostly above about 0.92. Some of the results follow.

Test: chemical genetic growth profiling, strain panel (AID 1159580);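 also: tested at 20 µM; growth read once vehicle control cultures reached saturation at 30 °C; 1 = growth at the plate median or of vehicle wells; lower values mean less growth of the strain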
Conditions: growth OD

Measured: normalized growth

CCOC(=O)[C@H](CCc1ccccc1)N[C@@H](C)C(=O)N1Cc2ccccc2C[C@H]1C(=O)O
inactive: S. cerevisiae deletion strains, locus YJR043C, strain POL32, hits give low values 1.02 | S. cerevisiae deletion strains, locus YJR066W, strain TOR1, hits give low values 0.98 | S. cerevisiae deletion strains, locus YKL009W, strain mrt4, hits give low values 0.994 | S. cerevisiae deletion strains, locus YKL068W, hits give low values 1 | S. cerevisiae deletion strains, locus YKL085W, strain MDH1 (second series), hits give low values 1.01 | S. cerevisiae deletion strains, locus YKL085W, strain MDH1, hits give low values 1.01 | S. cerevisiae deletion strains, locus YKL160W, strain elf1, hits give low values 0.975 | S. cerevisiae deletion strains, locus YKL190W, strain CNB1, hits give low values 1.01 | S. cerevisiae deletion strains, locus YKR001C, strain vps1, hits give low values 0.986 | S. cerevisiae deletion strains, locus YKR026C, strain gcn3, hits give low values 0.994 | S. cerevisiae deletion strains, locus YKR091W, strain srl3, hits give low values 1 | S. cerevisiae deletion strains, locus YLL001W, strain dnm1, hits give low values 0.998 | S. cerevisiae deletion strains, locus YLL026W, hits give low values 1.01 | S. cerevisiae deletion strains, locus YLL041C, strain sdh2, hits give low values 0.998 | S. cerevisiae deletion strains, locus YLR027C, strain aat2, hits give low values 0.994 | S. cerevisiae deletion strains, locus YLR039C, strain RIC1, hits give low values 1.05 | S. cerevisiae deletion strains, locus YLR058C, strain SHM2, hits give low values 1.01 | S. cerevisiae deletion strains, locus YLR102C, strain apc9, hits give low values 1.01 | S. cerevisiae deletion strains, locus YLR113W, strain HOG1, hits give low values 0.963 | S. cerevisiae deletion strains, locus YLR221C, strain rsa3, hits give low values 1.02 | S. cerevisiae deletion strains, locus YLR258W, strain gsy2, hits give low values 0.999 | S. cerevisiae deletion strains, locus YLR262C, strain YPT6 (second series), hits give low values 0.995 | S. cerevisiae deletion strains, locus YLR262C, strain YPT6, hits give low values 1.07 | S. cerevisiae deletion strains, locus YLR268W, strain sec22, hits give low values 1 | S. cerevisiae deletion strains, locus YLR320W, strain mms22, hits give low values 0.996 | S. cerevisiae deletion strains, locus YLR330W, strain CHS5, hits give low values 1 | S. cerevisiae deletion strains, locus YLR342W, strain FKS1 (second series), hits give low values 1.02 | S. cerevisiae deletion strains, locus YLR342W, strain FKS1, hits give low values 1.02 | S. cerevisiae deletion strains, locus YLR357W, strain rsc2, hits give low values 0.975 | S. cerevisiae deletion strains, locus YLR370C, strain arc18, hits give low values 0.985 | S. cerevisiae deletion strains, locus YLR371W, strain rom2, hits give low values 1.01 | S. cerevisiae deletion strains, locus YLR384C, strain iki3, hits give low values 1.01 | S. cerevisiae deletion strains, locus YLR418C, strain cdc73, hits give low values 1 | S. cerevisiae deletion strains, locus YML016C, strain PPZ1, hits give low values 1 | S. cerevisiae deletion strains, locus YML032C, strain rad52, hits give low values 1 | S. cerevisiae deletion strains, locus YML120C, strain ndi1, hits give low values 0.996 | S. cerevisiae deletion strains, locus YML124C, strain tub3, hits give low values 1.01 | S. cerevisiae deletion strains, locus YMR058W, strain fet3, hits give low values 1.01 | S. cerevisiae deletion strains, locus YMR078C, strain ctf18, hits give low values 1 | S. cerevisiae deletion strains, locus YMR125W, strain sto1, hits give low values 0.989 | S. cerevisiae deletion strains, locus YMR129W, hits give low values 0.989 | S. cerevisiae deletion strains, locus YMR205C, strain PFK2, hits give low values 1 | S. cerevisiae deletion strains, locus YMR223W, strain ubp8, hits give low values 1.02 | S. cerevisiae deletion strains, locus YMR231W, strain pep5, hits give low values 0.999 | S. cerevisiae deletion strains, locus YMR307W, strain GAS1, hits give low values 0.979 | S. cerevisiae deletion strains, locus YNL067W, strain RPL9B, hits give low values 0.995 | S. cerevisiae deletion strains, locus YNL071W, strain lat1, hits give low values 0.998 | S. cerevisiae deletion strains, locus YNL183C, strain NPR1, hits give low values 0.949 | S. cerevisiae deletion strains, locus YNL209W, strain ssb2, hits give low values 0.994 | S. cerevisiae deletion strains, locus YNL233W, strain BNI4, hits give low values 0.994 | S. cerevisiae deletion strains, locus YNL248C, strain rpa49, hits give low values 0.957 | S. cerevisiae deletion strains, locus YNL250W, strain rad50, hits give low values 1.01 | S. cerevisiae deletion strains, locus YNL271C, strain bni1, hits give low values 1.02 | S. cerevisiae deletion strains, locus YNL298W, strain CLA4, hits give low values 1.01 | S. cerevisiae deletion strains, locus YNL307C, strain MCK1, hits give low values 1.02 | S. cerevisiae deletion strains, locus YNL322C, strain KRE1 (second series), hits give low values 0.996 | S. cerevisiae deletion strains, locus YNL322C, strain KRE1, hits give low values 1.01 | S. cerevisiae deletion strains, locus YNR049C, strain mso1, hits give low values 1 | S. cerevisiae deletion strains, locus YNR052C, strain pop2, hits give low values 1.01 | S. cerevisiae deletion strains, locus YOL006C, strain TOP1, hits give low values 0.987 | S. cerevisiae deletion strains, locus YOL012C, strain htz1 1.52 | S. cerevisiae deletion strains, locus YOL147C, strain pex11, hits give low values 1.01 | S. cerevisiae deletion strains, locus YOR001W, strain rrp6, hits give low values 1.01 | S. cerevisiae deletion strains, locus YOR061W, strain CKA2, hits give low values 1.01 | S. cerevisiae deletion strains, locus YOR069W, strain VPS5, hits give low values 1 | S. cerevisiae deletion strains, locus YOR070C, strain gyp1, hits give low values 1.01 | S. cerevisiae deletion strains, locus YOR080W, strain dia2, hits give low values 1.01 | S. cerevisiae deletion strains, locus YOR083W, strain WHI5, hits give low values 0.963 | S. cerevisiae deletion strains, locus YOR106W, strain vam3, hits give low values 0.989 | S. cerevisiae deletion strains, locus YOR136W, strain idh2, hits give low values 1.01 | S. cerevisiae deletion strains, locus YOR144C, strain elg1, hits give low values 1.01 | S. cerevisiae deletion strains, locus YOR184W, strain ser1, hits give low values 1 | S. cerevisiae deletion strains, locus YOR231W, strain MKK1, hits give low values 0.974 | S. cerevisiae deletion strains, locus YOR265W, strain rbl2, hits give low values 1.02 | S. cerevisiae deletion strains, locus YOR270C, strain vph1, hits give low values 0.853 | S. cerevisiae deletion strains, locus YOR290C, strain snf2, hits give low values 0.972 | S. cerevisiae deletion strains, locus YOR316C, strain cot1, hits give low values 1.02 | S. cerevisiae deletion strains, locus YPL051W, strain arl3, hits give low values 0.995 | S. cerevisiae deletion strains, locus YPL078C, strain atp4, hits give low values 0.98 | S. cerevisiae deletion strains, locus YPL106C, strain sse1, hits give low values 1 | S. cerevisiae deletion strains, locus YPL240C, strain hsp82, hits give low values 1.02 | S. cerevisiae deletion strains, locus YPL241C, strain CIN2, hits give low values 1.01 | S. cerevisiae deletion strains, locus YPL256C, strain CLN2, hits give low values 0.962 | S. cerevisiae deletion strains, locus YPR119W, strain clb2, hits give low values 1 | S. cerevisiae deletion strains, locus YPR141C, strain kar3, hits give low values 1.01 | S. cerevisiae deletion strains, locus YPR163C, strain tif3, hits give low values 1.01 | S. cerevisiae deletion strains, locus YPR167C, strain met16, hits give low values 1.01 | S. cerevisiae deletion strains, strain wtn01, hits give low values 1 | S. cerevisiae strains, strain wild type, hits give low values 1.01
